Records with an inconclusive call do not appear. Activity calls are given as the source filed them. Unless noted, calls come from the whole dose curve; as a rule, active = well fitted curve in the direction sought with a large enough effect; inconclusive = small, poorly fitted or top-dose-only effect, or another doubt; inactive = no such curve, though single readings can be large; an effect the other way counts as inactive or inconclusive.
Experiments:
[1] = AP1 Signaling Pathway (AID 357; active = well fitted curve in either direction with a large enough effect, not every such curve was filed as active;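 note: ME-180 reporter cells stimulated with EGF at its EC50 level; % is set by controls: 0 for no effect and ±100 for the full control effect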); details: ME-180 AP-1-bla reporter, EGF-induced, beta-lactamase ratio, 5 h; at 38 µM (top of the series)
Method in brief: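 Titration-series screen for positive or negative modulators of EC50 EGF-induced signaling in ME-180 cells carrying an AP-1-driven beta-lactamase reporter. After 5 hours at 37 degrees Celsius, CCF4 460nm/530nm emission ratio gave %Activity; AC50 values derived.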

[2] = target: Cytochrome P450 1A2 (Homo sapiens) (UniProt P05177); assay: p450-cyp1a2 (AID 410; calls by dose curve;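 note: -100% = full effect of reference inhibitor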)
Method in brief: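 20nM CYP1A2 with 100uM Luciferin-ME (at Km) in 100mM KPO4; compound preincubated 10 min, NADPH regeneration added, 60 min at room temperature. Luciferin quantified by luminescence after detection reagent; normalized to 57 uM furafylline.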

[3] = NFAT Signaling Pathway (AID 444; active = well fitted curve in either direction with a large enough effect, not every such curve was filed as active;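 note: carbachol stimulus at about its EC50 of 1 µM final; % is set by controls: 0 for no effect and ±100 for the full control effect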); details: Jurkat NFAT-bla M1, carbachol, beta-lactamase ratio, 5 h; at 38 µM (top of the series)
Method in brief: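 Jurkat cells with NFAT-driven β-lactamase reporter and co-expressed M1 receptor, stimulated with carbachol (final 1 uM, ~EC50), compound titration, 5 h at 37 °C. CCF4 loaded 1 h at RT; 460/530 nm ratio gave %activity and AC50.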

[4] = Stat Signaling Pathway (AID 446; active = well fitted curve in either direction with a large enough effect, not every such curve was filed as active;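 note: ME-180 cervical cancer cells given 40 pM IL-6 alongside compound; SIE-controlled beta-lactamase reporter measured as 460/530 nm FRET emission ratio; % is set by controls: 0 for no effect and ±100 for the full control effect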); details: ME-180 SIE beta-lactamase reporter, IL-6 stimulated, 5 h; at 38 µM (top of the series)
Method in brief: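 Reporter line: ME-180 cervical carcinoma, SIE-beta-lactamase. Treatment: compound with 40 pM IL-6, 5 hrs, 37 C, in low-serum OPTI-MEM with 10 mM HEPES pH 7.3. Detection: 460/530 nm fluorescence.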

[5] = target: Glucocorticoid receptor (Homo sapiens) (UniProt P04150); assay: GR-GFP Redistribution (AID 450;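 active = compounds whose dose series gives a full or clear partial fitted curve of increased nuclear translocation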; note: potency is the fitted concentration of half-maximal effect); details: U2OS GR-GFP nuclear translocation, laser cytometry, 2 h
[6] = target: Glucocorticoid receptor (Homo sapiens) (UniProt P04150); assay: GR-EFC Redistribution (AID 451; calls by dose curve; note: potency is the fitted concentration of half-maximal effect); details: CHO-K1 GR-EFC translocation, beta-gal luminescence, 2 h
Method in brief: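 CHO-K1 cells expressing nuclear EA and GR-ED fragments of b-gal; compounds titrated up to 46 uM final, 2 h at 37 C. GR nuclear translocation read as complemented b-gal luminescence after 1 h RT detection.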

[7] = target: Mitogen-activated protein kinase 10 (Mus musculus) (UniProt Q61831); assay: JNK3 AlphaScreen Assay (AID 530; active = well fitted curve in either direction with a large enough effect, not every such curve was filed as active;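 note: kinase came from lysate of stimulated human HepG2 cells; signal reports phosphorylation of biotinylated GST-cJun 1-79 at Ser73 with 10 µM ATP; % is set by controls: 0 for no effect and ±100 for the full control effect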)
Method in brief: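 Pre-activated (IL-1β/TNFα) JNK3 in HepG2 lysates phosphorylates biotin-GST-cJun(1-79), 10 uM ATP; anti-phospho-cJun(Ser73) AlphaScreen read at room temperature, pH 7.6 Tris buffer. Compounds pre-incubated 15 min as titrations.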

[8] = target: 3',5'-cyclic-AMP phosphodiesterase 4B (Homo sapiens) (UniProt Q07343); assay: qHTS Assay for Inhibitors of PDE-IV (AID 607; active = well fitted activation curve with a large enough effect in the main read-out, with a control signal flat, not every such curve was filed as active; note: % of control where 0% means no effect)
Method in brief: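 Cell-based read-out of cAMP via a modified cyclic nucleotide-gated channel and membrane potential dye (535/590 nm) in HEK293 cells expressing PDE4 endogenously. Compounds tested up to 22.9 uM final; 100 uM RO 20-1724 reference.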

[9] = target: Guanine nucleotide-binding protein G(i) subunit alpha-1 (Homo sapiens) (UniProt P63096); assay: qHTS Assay for Inhibitors of RGS12 GoLoco Motif Activity (Green Fluorophore) (AID 879);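 note: 0% = labeled peptide with Gαi1 and full inhibition = labeled peptide alone without protein; negative values mean loss of peptide binding seen as reduced polarization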
Method in brief: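 Fluorescence polarization assay: 50 nM Gαi1 with 10 nM FITC-labeled RGS12 GoLoco peptide in 10 mM Tris pH 7.5, 150 mM NaCl, 0.1 mM GDP, 0.05% NP40, 10 min at room temperature with compound.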

[10] = target: Cytochrome P450 3A4 (Homo sapiens) (UniProt P08684); assay: qHTS Assay for Activators of Cytochrome P450 3A4 (AID 885); note: nearly all actives have a fitted effect of over 65% in size
Method in brief: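 Signal was normalized against complete inhibition by 57 uM ketoconazole. The reaction used 20nM CYP3A4 with 25uM Luciferin-PPXE, 10-min compound preincubation and a 60-min NADPH-supported step at RT.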

[11] = qHTS Assay for Identification of Small Molecule Agonists for Thrombopoietin (TPO) Signaling Pathway (AID 917); note: % is set by controls: 0 for no effect and ±100 for the full control effect
Method in brief: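 We measured Glycoprotein IIb promoter–luciferase output in IL-3-starved Ba/F3 murine cells expressing the human TPO receptor after 24 hrs at 37 C with compounds and 26 pM TPO.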

[12] = target: Pyruvate kinase (Leishmania mexicana) (UniProt Q27686); assay: qHTS Validation Assay for Inhibitors of Leishmania Mexicana Pyruvate Kinase (AID 945);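 note: 0% = DMSO only neutral control wells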
Method in brief: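 Eight-point qHTS titrations in triplicate, data normalized to DMSO neutral control. Reaction: 0.2 nM LmPYK E451W mutant, 0.5 mM PEP, 0.1 mM ADP, 7 mM MgCl2, pH 7.2, one hour at room temperature; luminescent ATP detection.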

[13] = target: Pyruvate kinase PKM (Homo sapiens) (UniProt P14618); assay: qHTS Assay for Activators of Human Muscle Pyruvate Kinase (AID 954; active = well fitted curve in the direction sought with a large enough effect, not every such curve was filed as active;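 note: 0% = uninhibited enzyme and -100% = no enzyme or full thiadiazolimine inhibition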)
Method in brief: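 Human PKM2 activity is measured as ATP generation, detected by luciferase-coupled luminescence. The enzyme (0.1 nM) acts on 0.5 mM PEP and 0.1 mM ADP for 1 h at ambient temperature; data are normalized to uninhibited and full-inhibition wells.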

[14] = target: Alpha-galactosidase A (Homo sapiens) (UniProt P06280); assay: Counterscreen for Glucocerebrosidase Inhibitors: qHTS Assay for Human alpha-Galactosidase at pH 4.5 (AID 992); note: 0% is about no effect
Method in brief: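 Quantitative HTS: compounds tested from 0.7 nM up to 77 uM against 2 nM enzyme with 80 uM 4-MU alpha-D-galactopyranoside. The 20 min room-temperature reaction is stopped with 1M NaOH/1M glycine, pH 10.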

[15] = target: alpha-glucosidase (Oryza sativa, rice) (UniProt Q653V4); assay: Counterscreen for Glucocerebrosidase Inhibitors: qHTS Assay for Rice alpha-Glucosidase at pH 5.0 (AID 997);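 note: 0% = full activity with enzyme and -100% = basal without enzyme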
Method in brief: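 Rice alpha-glucosidase (4 nM final) with 400 uM 4-methylumbelliferyl-alpha-D-glucopyranoside in citrate buffer pH 5.0, 20 min at room temperature, stopped at pH 10; fluorescence 365/440 nm, compounds 0.7 nM–77 uM, AC50 from Hill fits.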

[16] = Validation of Assay for Modulators of Lamin A Splicing (AID 1459; active = well fitted curve in the direction sought with a large enough effect in the signal ratio; the % refers to the signal ratio;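 note: cells exposed to compound for two days before reading; 0% is about no effect; ratio rise marks activators and ratio drop marks inhibitors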)
Method in brief: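 Splicing correction is reported by an EGFP-containing lamin A minigene in stably transfected S3 HeLa cells, while DsRed2 controls for viability and nonspecific signal. Cells are exposed to compounds for 48 hrs before the GFP over RFP ratio is taken.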

[17] = target: DNA repair nuclease/redox regulator APEX1 (Homo sapiens) (UniProt P27695); assay: qHTS Validation Assay for Inhibitors of the Human Apurinic/apyrimidinic Endonuclease 1 (APE1) (AID 1705)
Method in brief: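 Endonuclease activity of human APE1 is followed as dequenching when the enzyme incises a tetrahydrofuran abasic site in a short duplex labelled 5'-TAMRA/3'-BHQ-2 (50 nM final), after 15 min enzyme–compound preincubation at room temperature.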

[18] = target: Endonuclease 4 (Escherichia coli (strain K12)) (UniProt P0A6C1); assay: Counterscreen for APE1 Inhibitors: qHTS Validation Assay for Inhibitors of Endonuclease IV (AID 1708); note: % is set by controls: 0 for no effect and ±100 for the full control effect
Method in brief: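 E. coli EndoIV at 2 nM final, preincubated 15 min at room temperature with compound, then 50 nM TAMRA/BHQ-2 THF abasic-site duplex added. Buffer: 50 mM Tris-HCl pH 7.5, 50 mM NaCl, 2 mM MgCl2, 1 mM DTT, 0.01% Tween-20. Kinetic fluorescence increase, third minus first read.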

[19] = qHTS for differential inhibitors of proliferation of Plasmodium falciparum line 7G8 (AID 1815);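 note: potency is the fitted concentration of half-maximal effect; parasite growth measured after three days of incubation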
[20] = qHTS for differential inhibitors of proliferation of Plasmodium falciparum line GB4 (AID 1816); details: Potency: Plasmodium falciparum GB4 proliferation inhibition;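 note: potency is the fitted concentration of half-maximal effect; parasite growth measured after 72 h incubation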
[21] = qHTS for differential inhibitors of proliferation of Plasmodium falciparum line 3D7 (AID 1876); note: potency is the fitted concentration of half-maximal effect
[22] = qHTS for differential inhibitors of proliferation of Plasmodium falciparum line D10 (AID 1877);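 note: potency is the fitted concentration of half-maximal effect; parasites grown with compound for 72 h before DNA staining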
[23] = qHTS for differential inhibitors of proliferation of Plasmodium falciparum line Dd2 (AID 1882); details: Potency: Plasmodium falciparum Dd2 proliferation inhibition;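 note: plate controls were DMSO vehicle for no effect and 0.29 µM artemisinin for full effect; nearly all actives have a fitted effect of over 65% in size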
Method in brief: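 Dd2-infected erythrocytes (0.3% parasitemia, 2.5% hematocrit final) incubated with compound 72 h at 37 C, 5% CO2; lysed with saponin/Triton buffer containing SYBR Green I, incubated overnight in the dark, then read by fluorescence (485/535 nm). Normalized to 0.29 uM artemisinin and DMSO.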

[24] = qHTS for differential inhibitors of proliferation of Plasmodium falciparum line W2 (AID 1883); details: Potency: Plasmodium falciparum W2 proliferation inhibition;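 note: potency is the fitted concentration of half-maximal effect; parasites grown with compound for 72 h before lysis and staining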
[25] = qHTS for differential inhibitors of proliferation of Plasmodium falciparum line HB3 (AID 1886); details: Potency: Plasmodium falciparum HB3 proliferation inhibition;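 note: potency is the fitted concentration of half-maximal effect; parasites grown with compound for 72 h before SYBR Green readout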
[26] = target: Ferritin light chain (Equus caballus) (UniProt P02791); assay: qHTS Validation Assay for Identification of Novel General Anesthetics (AID 2323); note: % is set by controls: 0 for no effect and ±100 for the full control effect
Method in brief: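 Apoferritin from horse spleen (10 uM) was mixed with 1-aminoanthracene at 50% saturation in PBS, then compounds were added. After 10 min at room temperature, fluorescence was read (ex 380 nm, em 535 nm) and normalized to free-probe and complex controls.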

[27] = target: ATP-dependent DNA helicase Q1 (Homo sapiens) (UniProt P46063); assay: qHTS Validation Assay for Inhibitors of RecQ-Like Dna Helicase 1 (RECQ1) (AID 2353);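 note: plate controls were DMSO vehicle for no effect and enzyme-free control for full effect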
Method in brief: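 50 nM RECQ1T1 preincubated 15 min with compound in Tris pH 8.0 buffer with MgCl2, DTT, Tween-20 and 2.5 ug/ml poly(dI-dC); started with 200 nM TAMRA/BHQ-2 forked duplex and 2 mM ATP. Unwinding read as fluorescence (525/598 nm), two reads 2 h apart.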

[28] = target: RecQ-like DNA helicase BLM (Homo sapiens) (UniProt P54132); assay: qHTS Validation Assay for Inhibitors of Bloom's syndrome helicase (BLM) (AID 2364);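 note: plate controls were DMSO vehicle for no effect and enzyme-free control for full effect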
Method in brief: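 50 nM BLM preincubated 15 min at room temperature with compound in pH 8.0 Tris buffer containing 2.5 ug/ml poly(dI-dC); started with 200 nM TAMRA/BHQ-2 forked duplex and 2 mM ATP (final). Unwinding read as TAMRA fluorescence increase, two reads 2 h apart.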

[29] = Validation screen for small molecules that induce DNA re-replication in MCF 10A normal breast cells (AID 463097); note: 0% is about no effect; nearly all actives have a fitted effect of over 60% in size
Method in brief: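 DNA re-replication was detected as a rise in nuclei with elevated Hoechst fluorescence after a 48 hr compound exposure of MCF 10A cells at 37 C.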

[30] = Quantitative high throughput screen for delayed death inhibitors of the malarial parasite plastid, 48 hour incubation (AID 488752); note: potency is the fitted concentration of half-maximal effect; nearly all actives have a fitted effect of over 65% in size
Method in brief: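 Erythrocytes infected with firefly luciferase-expressing P. falciparum (2% hematocrit, 0.1% parasitemia) cultured with compound for 48 h at 37 C, 5% CO2, in RPMI 1640/0.5% Albumax. Growth inhibition read as loss of luminescence.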

[31] = target: M-phase phosphoprotein 8 (Homo sapiens) (UniProt Q99549); assay: qHTS Validation Assay for Inhibitors for MPP8 Chromodomain Interactions with Methylated Histone Tails (AID 488949);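 note: AlphaScreen signal from MPP8 chromodomain bound to biotinylated H3K9me3 peptide; top concentration of the series differs between compounds; % is set by controls: 0 for no effect and ±100 for the full control effect; nearly all actives have a fitted effect of over 55% in size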
Method in brief: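 Disruption of the preformed MPP8–trimethyl-H3K9 peptide complex (both 50 nM, 30 min, RT) is measured after 30 min compound exposure, using AlphaScreen proximity beads; aurintricarboxylic acid titration serves as plate control.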

[32] = target: Transient receptor potential cation channel subfamily V member 1 (Homo sapiens) (UniProt Q8NER1); assay: HTS Assay for Compounds that Act as Enhancers of the Vanilloid Receptor 1 (AID 488979); note: 0% is about no effect
Method in brief: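 TRPV1 cells loaded with Fluo-8 calcium dye; compound added and Ca2+ signal (ex 480/em 520 nm) followed 3 min, then capsaicin at EC20 added and read 2 more min to detect enhancement.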

[33] = target: Galactokinase (Homo sapiens) (UniProt P51570); assay: qHTS Validation Assay for Inhibitors of Human Galactokinase (GALK) (AID 493189); note: 0% is about no effect
Method in brief: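 Compounds were pin-transferred into ATP buffer, then GALK-galactose mix was added (final 5 nM enzyme, 100 uM galactose, 35 uM ATP). After 1 h at room temperature, remaining ATP was measured luminescently.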

[34] = Validation screen for small molecules that induce DNA re-replication in SW480 colon adenocarcinoma cells (AID 504364); note: 0% is about no effect
Method in brief: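 SW480 cells (250/well) exposed 48 h at 37 C, 5% CO2, then Hoechst-stained 40 min. Nuclear DNA content imaged by fluorescence scanning (405 nm excitation, 500-530 nm emission); re-replication scored as increased nuclei with elevated intensity.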

[35] = target: DNA dC->dU-editing enzyme APOBEC-3G (Homo sapiens) (UniProt Q9HC16); assay: qHTS for inhibitors of Vif-A3G interactions: Validation (AID 588379); note: 0% is about no effect
Method in brief: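 HeLa cells stably expressing Vif and A3G-eYFP, 700 cells/well, incubated overnight at 37 deg C, then exposed to compound overnight at 37 deg C. Inhibition of Vif-mediated degradation read as increased yellow fluorescence (Ex 488/Em 500-530) by laser-scanning cytometry.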

[36] = system: Zika virus NS2B-NS3 protease; assay: Primary screen GU AMC qHTS for Zika virus inhibitors (AID 1347154);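 note: 0% = no-inhibitor control and -100% = no-enzyme control; nearly all actives have a fitted effect of over 70% in size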
Method in brief: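 Unlinked Zika NS2B hydrophilic domain–NS3 protease complex at 25 nM in 10 mM Tris-HCl pH 8.0, 0.01% Tween 20, with an AMC peptide substrate. Fluorescence change (340/450 nm) over 15 min at room temperature, normalized to controls, fitted to 4-parameter Hill.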

[37] = Primary qHTS for small molecule stabilizers of the endoplasmic reticulum resident proteome: Secreted ER Calcium Modulated Protein (SERCaMP) assay (AID 1508630); note: % is set by controls: 0 for no effect and ±100 for the full control effect
Method in brief: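 GLuc-SERCaMP-expressing SH-SY5Y cells, pretreated 16 h with compound, are challenged with thapsigargin to empty ER calcium stores; after 4 h, coelenterazine is added directly to the medium and luminescence is imaged.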

Sequence of Glucocorticoid receptor (Homo sapiens) (P04150 whole entry, looked up, the tested form may be a part): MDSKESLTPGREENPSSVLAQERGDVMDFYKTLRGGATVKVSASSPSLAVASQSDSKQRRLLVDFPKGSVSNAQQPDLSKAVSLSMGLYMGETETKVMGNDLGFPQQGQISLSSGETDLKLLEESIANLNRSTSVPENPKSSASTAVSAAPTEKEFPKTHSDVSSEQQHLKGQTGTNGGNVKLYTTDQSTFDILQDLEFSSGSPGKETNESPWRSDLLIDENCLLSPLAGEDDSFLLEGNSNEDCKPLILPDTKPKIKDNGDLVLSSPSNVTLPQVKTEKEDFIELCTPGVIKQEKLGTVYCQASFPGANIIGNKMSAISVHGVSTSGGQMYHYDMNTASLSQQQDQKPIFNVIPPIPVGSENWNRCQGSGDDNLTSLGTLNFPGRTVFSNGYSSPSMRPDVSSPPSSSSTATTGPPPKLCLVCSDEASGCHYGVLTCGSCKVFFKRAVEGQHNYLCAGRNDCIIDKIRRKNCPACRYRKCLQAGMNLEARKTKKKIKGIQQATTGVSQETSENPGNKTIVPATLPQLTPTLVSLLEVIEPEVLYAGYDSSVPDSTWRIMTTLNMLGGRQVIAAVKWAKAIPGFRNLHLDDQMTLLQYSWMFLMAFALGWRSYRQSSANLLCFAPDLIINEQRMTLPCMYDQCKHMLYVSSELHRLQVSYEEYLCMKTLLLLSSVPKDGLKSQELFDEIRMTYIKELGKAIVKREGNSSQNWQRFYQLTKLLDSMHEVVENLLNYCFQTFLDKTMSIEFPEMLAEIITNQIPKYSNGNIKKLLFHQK
Sequence of Cytochrome P450 1A2 (Homo sapiens) (P05177 whole entry, looked up): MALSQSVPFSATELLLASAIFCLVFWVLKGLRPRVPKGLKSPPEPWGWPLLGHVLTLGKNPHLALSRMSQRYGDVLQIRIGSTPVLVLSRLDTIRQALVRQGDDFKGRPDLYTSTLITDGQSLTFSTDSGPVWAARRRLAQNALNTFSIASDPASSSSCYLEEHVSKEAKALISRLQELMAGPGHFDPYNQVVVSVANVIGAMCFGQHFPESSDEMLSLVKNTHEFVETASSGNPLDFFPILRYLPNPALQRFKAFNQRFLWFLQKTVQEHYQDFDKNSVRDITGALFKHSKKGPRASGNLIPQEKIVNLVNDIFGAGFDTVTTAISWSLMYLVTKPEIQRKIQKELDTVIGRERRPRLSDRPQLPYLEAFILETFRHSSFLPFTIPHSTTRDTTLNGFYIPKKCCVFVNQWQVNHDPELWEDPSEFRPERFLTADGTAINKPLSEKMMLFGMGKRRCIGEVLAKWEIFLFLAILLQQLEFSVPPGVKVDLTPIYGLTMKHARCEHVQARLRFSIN
Sequence of 3',5'-cyclic-AMP phosphodiesterase 4B (Homo sapiens) (Q07343 whole entry, looked up): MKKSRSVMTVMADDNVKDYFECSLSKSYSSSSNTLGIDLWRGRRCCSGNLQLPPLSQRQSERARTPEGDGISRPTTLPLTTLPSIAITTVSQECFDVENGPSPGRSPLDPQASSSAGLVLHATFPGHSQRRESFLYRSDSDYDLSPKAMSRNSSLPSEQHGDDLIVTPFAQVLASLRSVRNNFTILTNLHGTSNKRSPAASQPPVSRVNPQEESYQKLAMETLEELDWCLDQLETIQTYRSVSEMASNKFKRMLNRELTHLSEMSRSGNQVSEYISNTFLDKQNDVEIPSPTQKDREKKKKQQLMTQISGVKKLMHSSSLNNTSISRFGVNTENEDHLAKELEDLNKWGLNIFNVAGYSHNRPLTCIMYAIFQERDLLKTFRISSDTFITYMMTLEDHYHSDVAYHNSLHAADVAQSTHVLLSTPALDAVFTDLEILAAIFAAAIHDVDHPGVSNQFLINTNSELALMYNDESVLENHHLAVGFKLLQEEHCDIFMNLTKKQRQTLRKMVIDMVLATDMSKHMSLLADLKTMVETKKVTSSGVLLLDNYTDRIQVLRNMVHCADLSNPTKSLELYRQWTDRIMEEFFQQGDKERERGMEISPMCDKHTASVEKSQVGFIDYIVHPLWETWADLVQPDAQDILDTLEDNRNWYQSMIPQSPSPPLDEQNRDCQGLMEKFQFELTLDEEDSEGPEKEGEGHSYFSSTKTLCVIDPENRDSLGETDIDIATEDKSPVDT
Sequence of Cytochrome P450 3A4 (Homo sapiens) (P08684 whole entry, looked up): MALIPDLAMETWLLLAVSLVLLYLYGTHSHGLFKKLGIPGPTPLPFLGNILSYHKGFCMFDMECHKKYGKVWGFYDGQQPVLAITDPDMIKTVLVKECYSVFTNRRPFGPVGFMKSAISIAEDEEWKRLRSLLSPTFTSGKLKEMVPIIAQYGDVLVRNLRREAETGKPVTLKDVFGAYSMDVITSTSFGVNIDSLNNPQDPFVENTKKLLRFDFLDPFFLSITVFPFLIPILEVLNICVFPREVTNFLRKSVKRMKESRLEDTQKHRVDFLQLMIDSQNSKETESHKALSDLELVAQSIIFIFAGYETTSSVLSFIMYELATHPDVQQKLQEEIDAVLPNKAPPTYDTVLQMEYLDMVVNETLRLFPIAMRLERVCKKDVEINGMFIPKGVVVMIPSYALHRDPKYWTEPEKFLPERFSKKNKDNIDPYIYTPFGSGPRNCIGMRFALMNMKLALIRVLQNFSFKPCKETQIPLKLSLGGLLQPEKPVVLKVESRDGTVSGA
Sequence of Pyruvate kinase (Leishmania mexicana) (Q27686 2-499 E452W): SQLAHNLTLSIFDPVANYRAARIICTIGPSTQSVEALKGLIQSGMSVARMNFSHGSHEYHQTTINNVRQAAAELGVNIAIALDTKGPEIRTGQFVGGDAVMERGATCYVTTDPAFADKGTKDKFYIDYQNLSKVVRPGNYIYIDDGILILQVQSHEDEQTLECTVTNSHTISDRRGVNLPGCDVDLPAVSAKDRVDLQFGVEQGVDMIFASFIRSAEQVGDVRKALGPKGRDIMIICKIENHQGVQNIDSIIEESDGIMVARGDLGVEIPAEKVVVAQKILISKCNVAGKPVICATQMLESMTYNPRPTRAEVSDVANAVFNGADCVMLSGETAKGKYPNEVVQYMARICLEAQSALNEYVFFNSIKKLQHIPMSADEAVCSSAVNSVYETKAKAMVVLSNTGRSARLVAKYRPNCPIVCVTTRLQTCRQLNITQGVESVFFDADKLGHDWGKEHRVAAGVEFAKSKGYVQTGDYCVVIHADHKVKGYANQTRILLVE
Sequence of ATP-dependent DNA helicase Q1 (Homo sapiens) (P46063 whole entry, looked up): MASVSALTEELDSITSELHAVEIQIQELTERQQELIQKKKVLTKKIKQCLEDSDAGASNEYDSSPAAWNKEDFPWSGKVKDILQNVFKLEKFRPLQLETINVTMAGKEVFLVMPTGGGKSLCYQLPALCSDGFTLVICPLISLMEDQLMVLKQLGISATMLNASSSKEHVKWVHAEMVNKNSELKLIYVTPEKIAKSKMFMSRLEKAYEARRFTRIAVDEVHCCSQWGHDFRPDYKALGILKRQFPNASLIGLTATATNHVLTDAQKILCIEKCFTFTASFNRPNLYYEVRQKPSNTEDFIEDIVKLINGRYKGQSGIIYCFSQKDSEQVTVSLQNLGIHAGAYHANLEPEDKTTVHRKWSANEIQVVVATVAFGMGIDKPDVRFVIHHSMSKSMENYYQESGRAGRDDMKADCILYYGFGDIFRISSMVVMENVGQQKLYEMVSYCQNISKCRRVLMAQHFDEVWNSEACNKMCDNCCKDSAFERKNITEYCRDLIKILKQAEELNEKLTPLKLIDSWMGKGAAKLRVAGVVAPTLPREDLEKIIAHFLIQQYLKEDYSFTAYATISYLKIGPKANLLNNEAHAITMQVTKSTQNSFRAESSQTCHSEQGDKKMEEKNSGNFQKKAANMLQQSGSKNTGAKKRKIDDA
Sequence of Alpha-galactosidase A (Homo sapiens) (P06280 whole entry, looked up): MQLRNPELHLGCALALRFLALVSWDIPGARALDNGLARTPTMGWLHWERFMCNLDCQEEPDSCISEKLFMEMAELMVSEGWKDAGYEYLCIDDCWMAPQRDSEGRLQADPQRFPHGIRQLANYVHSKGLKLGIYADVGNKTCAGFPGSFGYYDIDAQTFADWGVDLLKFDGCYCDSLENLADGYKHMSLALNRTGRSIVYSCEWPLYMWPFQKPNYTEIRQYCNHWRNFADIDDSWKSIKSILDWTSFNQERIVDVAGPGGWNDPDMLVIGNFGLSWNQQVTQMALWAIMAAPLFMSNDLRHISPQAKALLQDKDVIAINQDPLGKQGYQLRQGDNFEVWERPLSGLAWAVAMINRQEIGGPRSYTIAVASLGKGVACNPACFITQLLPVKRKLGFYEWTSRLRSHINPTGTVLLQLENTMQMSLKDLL
Sequence of Galactokinase (Homo sapiens) (P51570 whole entry, looked up): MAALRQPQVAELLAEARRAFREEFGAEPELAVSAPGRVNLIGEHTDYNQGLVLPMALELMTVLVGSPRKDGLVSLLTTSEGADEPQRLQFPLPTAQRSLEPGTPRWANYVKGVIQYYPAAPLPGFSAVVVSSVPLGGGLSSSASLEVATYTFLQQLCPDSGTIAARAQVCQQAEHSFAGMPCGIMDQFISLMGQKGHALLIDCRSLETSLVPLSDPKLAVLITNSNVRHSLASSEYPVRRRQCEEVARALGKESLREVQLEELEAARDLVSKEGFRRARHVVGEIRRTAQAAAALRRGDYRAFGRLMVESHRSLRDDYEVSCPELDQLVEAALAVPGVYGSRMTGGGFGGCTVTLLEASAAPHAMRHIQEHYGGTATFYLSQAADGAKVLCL
Sequence of Guanine nucleotide-binding protein G(i) subunit alpha-1 (Homo sapiens) (P63096 whole entry, looked up): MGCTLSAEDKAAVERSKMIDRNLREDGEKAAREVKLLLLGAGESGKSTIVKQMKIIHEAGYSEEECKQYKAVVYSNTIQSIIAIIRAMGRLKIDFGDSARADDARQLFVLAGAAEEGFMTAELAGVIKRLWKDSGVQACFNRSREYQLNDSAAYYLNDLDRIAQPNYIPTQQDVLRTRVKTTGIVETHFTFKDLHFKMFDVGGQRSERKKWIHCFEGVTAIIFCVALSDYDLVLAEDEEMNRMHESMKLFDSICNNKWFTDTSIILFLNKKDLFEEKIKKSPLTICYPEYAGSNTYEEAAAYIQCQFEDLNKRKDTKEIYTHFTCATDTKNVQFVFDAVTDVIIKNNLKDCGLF

COc1[nH]c2ccc(F)cc2c1C(=O)OCC1CCN(CCNS(C)(=O)=O)CC1
inactive: activity change, negative = inhibition [1] 1.52% | Potency [2] | activity change, negative = inhibition [3] 0.0444% | activity, negative = inhibition [4] 16.9% | Potency [5] > 46 µM | Potency [6] > 46 µM | Potency [7] | Potency [8] | outcome [9] | Potency [10] | Potency [11] | Potency [12] | outcome [13] | outcome [14] | outcome [15] | outcome [16] | Potency [17] | Potency [18] | Potency [23] | outcome [26] | Potency [27] | Potency [28] | Potency [29] | Potency [31] | outcome [32] | outcome [33] | outcome [34] | Potency [35] | Potency [36] | Potency [37]
active: Potency [19] 7.94 µM | Potency [20] 6.31 µM | Potency [21] 7.08 µM | Potency [22] 7.08 µM | Potency [24] 10 µM | Potency [25] 5.01 µM | Potency [30] 11.7 µM

Reference: PubChem BioAssay (NCATS)
